Screens from PubChem.
TWEAK-Fn14 inh = TWEAK-Fn14 signaling inhibition; TWEAK-stimulated Fn14 reporter cells, luciferase luminescence, 8 h; inhibition, % at 10 µM; 360,000 compounds, 2% hits; AID 1159606; in the data active = inhibition above about 50%
HSP90 refold inh = inhibitors of HSP90 luciferase refolding in rabbit reticulocyte lysate; luciferase refolding luminescence, 3 h; inhibition, % at 5.6 µM; 290,000 compounds, 0.91% hits; AID 1789;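 active = inhibition above the screen-wide mean plus 3 SD, computed separately per campaign, cut at about 16% in these data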;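 note: 0% = DMSO wells and 100% = 60 µM geldanamycin wells; inhibitors lower the luminescence because luciferase stays unfolded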
HSF-1 act = increases HSF-1 driven luciferase reporter signal; NIH3T3-HGL HSF-1 luciferase reporter, MG132, 8 h; 100% = twice DMSO control signal; AID 504408; activation, % at 9 µM; 300,000 compounds, 1.7% hits;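 active = mean replicate activation of at least 50% with a set share of replicates each reaching 50%; inconclusive = only one of those two conditions met; inactive = mean below 50% and too few replicates reaching it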;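 note: 0% = median of the neutral control wells and 100% = twice that signal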
HSF1 inh = HSF1 inhibition; NIH3T3-HGL HSE-luciferase, MG132-induced, luminescence 8 h; hits give low values; activity change, negative = inhibition, % at 7.5 µM (by protocol); 300,000 compounds, 0.77% hits; AID 2098;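 active = more than half of replicate wells show activity change below -50%, luminescence cut by over half; inconclusive = some wells, but at most half, below -50%; inactive = no replicate well below -50%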;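 note: luciferase reports HSF-1 transcriptional activity via heat shock element; 0% = median of DMSO wells and -100% = zero luminescence signal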
LMP1 NFkB inh = Epstein-Barr LMP1 NF-kappaB reporter inhibition; LMP1-induced NF-kappaB luciferase reporter cells, luminescence; inhibition, % at 12.5 µM; 350,000 compounds, 0.69% hits; in the data active = inhibition above about 41%; inconclusive = no clear call, values can overlap the other calls;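 note: 0% = neutral control wells and 100% = reference inhibitor control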
TROY NFkB inh = inhibitors of TROY-dependent NF-kB signaling; Q293 LMP1-TROYcd NF-kB luciferase reporter, 4 h; inhibition, % at 10 µM; 360,000 compounds, 0.98% hits; AID 1347056;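 active = compounds whose plate-normalised and pattern-corrected inhibition of the luciferase reporter signal at the single screening dose is 50% or more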
Starred values were filed as active, the others as inactive; ? = inconclusive; . = not tested or not shown. In the library only some 4.7% were active in any assay of this set; here they are far more common.

SMILES	TWEAK-Fn14 inh	HSP90 refold inh	HSF-1 act	HSF1 inh	LMP1 NFkB inh	TROY NFkB inh
Cn1cccc1C(=O)OCc1csc(-c2ccccc2)n1	49	7	63*	15	-42	-12
CC1CC(=O)c2c(cc3c(-c4c(O)cc(O)c5c(O)c6c(cc45)OC(C)CC6=O)c(O)cc(O)c3c2O)O1 (stereo not given)	78*	3	-5	-3	27	1
O=C(N/C(=C/c1cccc(Br)c1)C(=O)N1CCCCC1)c1ccco1	-9	.	.	.	10	4
O=C(Nc1ccc(Cl)c(Cl)c1)Nc1nc(-c2ccccc2)cs1	37	4	-12	-1	56*	26
CC(=O)N1CCc2cc(NC(=O)C3(C)CCN3CCc3ccccc3)ccc21 (stereo not given)	-10	.	.	.	.	12
CC1CCN(c2oc(-c3cccc4ccccc34)nc2C#N)CC1	-32	0	29	3	-59	-68
CCc1ccc(N2CC(C(=O)N/N=C/c3ccccc3OC)CC2=O)cc1 (stereo not given)	8	-6	-7	-1	-7	4
CC(=O)Nc1ccc(NC2=CC(=O)c3ccccc3C2=O)cc1	1	10	77*	32	-10	-10
COc1cccc2c1C(=O)c1c(O)c3c(c(O)c1C2=O)CC(O)(C(C)=O)CC3OC1CC(O)C(O)C(C)O1 (stereo not given)	-173	.	.	.	31	-89
O=C(OCc1ccccc1)N1CCC2CC1c1ccc(N3CCNCC3)cc12 (stereo not given)	-25	.	.	.	-40	-50
Cn1cccc1Cc1nnc(SCC(=O)N2CCc3ccccc32)n1CCc1ccccc1	25	22*	4	3	-6	2
c1ccc(OCCOc2cccc3cccnc23)cc1	-30	-4	11	10	2	-48
Cc1cccc(NC(=O)/C=C/c2ccc([N+](=O)[O-])s2)c1	85*	1	-38	-47	88*	-39
O=C(CSc1ccccc1)N1CCc2ccccc21	-17	5	59*	43	21	-80
O=C(NCC1CCCO1)c1cc2c([nH]c3ccccc32)c(-c2cccc(Cl)c2)n1 (stereo not given)	56*	2	28	15	-6	27
COC(=O)c1[nH]c2ccc(Br)cc2c1NC(=O)CN1CCCc2ccccc21	-4	2	57*	38	5	1
CCN1C(=O)c2cccc3c(S(=O)(=O)Nc4ccncc4)ccc1c23	-5	2	-8	2	-8	-14
COC(=O)C1=C(C)NC(C)=C(C(=O)OC)C1c1ccc(-c2cc(Cl)ccc2Cl)o1	21	1	15	13	-6	-4
C/C(=N\Nc1nc(-c2ccccc2)cs1)c1cccs1	43	11	-75	-70*	-52	13
O=C1c2ccccc2C(c2nnnn2C2CCCCC2)N1CCc1ccc(O)cc1 (stereo not given)	-5	.	.	.	.	-3
Cc1cc2nc(C(C)(C)C)c(Cc3cccc(F)c3)n2c(C)c1Br	-10	.	.	.	.	10
O=C(COC(=O)CC1c2ccccc2CCN1S(=O)(=O)c1ccccc1)Nc1ccccc1 (stereo not given)	2	1	58*	18	1	-1
CN1CCC(N2CCN(C3CN(C4CCCC4)S(=O)(=O)C3)CC2)CC1 (stereo not given)	1	.	.	.	.	7
O=C(/C=C/c1ccccc1[N+](=O)[O-])Oc1ccccc1	.	-3	0	-11	.	.
CCOC(=O)C1(C)CCCN1C(=O)c1ccc(OC)cc1 (stereo not given)	19	.	.	.	.	8
SMILES	TWEAK-Fn14 inh	HSP90 refold inh	HSF-1 act	HSF1 inh	LMP1 NFkB inh	TROY NFkB inh
O=C(OCc1ccccc1)N1CCCCC1c1c(Cl)cccc1Br (stereo not given)	-2	.	.	.	.	8
Cc1ccc2c(Cl)c(C(=O)Nc3cccnc3)sc2c1	58*	-2	10	9	-10	-20
COc1cccc(C(=O)NC(c2ccccc2)C2CCCC2)c1 (stereo not given)	-9	1	69*	31	6	11
COC(=O)C1(O)CC(CC(C)C)=NN1C(=O)c1ccccc1 (stereo not given)	-29	-1	148*	99	3	-34
Cc1cc(C)nc(SCC(=O)c2cc3ccccc3oc2=O)n1	-4	1	-20	-13	19	0
COc1cc(OC)cc(-c2noc(-c3csc([C@@H]4C[C@H](O)[C@@H](CO)O4)n3)n2)c1	-8	.	.	.	.	-53
CCCNC(=O)C1(C)CCCN(CCC(=O)c2ccccc2)C1 (stereo not given)	12	.	.	.	.	-7
C[C@H](CO)N1C[C@H](C)[C@@H](CN(C)Cc2ccc(C(=O)O)cc2)Oc2ncc(Br)cc2C1=O	2	.	.	.	-11	1
c1ccc(Nc2nc3ccccc3o2)cc1	-2	3	43	24	-23	-40
NS(=O)(=O)c1ccc(NC2=CC(=O)C(=O)c3ccccc32)cc1	4	0	-65	-70*	-7	14
Cc1cc(-c2ccc(C(C)C)c(S(=O)(=O)NCCN3CCC(C)CC3)c2)on1	-8	2	67*	15	-10	-22
O=C(Nc1cc(S(=O)(=O)N2CCOCC2)ccc1Cl)c1cc([N+](=O)[O-])ccc1Cl	77*	.	.	.	-1	5
COc1ccc(-c2cc3nc(-c4ccccc4)cc(N4CCC(O)CC4)n3n2)cc1	40	4	20	16	-1	1
C=CCN1CCc2cc(O)c(O)cc2C(c2ccccc2)C1 (stereo not given)	17	.	.	.	77*	11
Nc1ccc(N=Nc2ccccc2)c2cccnc12	7	1	82*	53	-12	-32
O=C(CCCO)c1ccc2c(c1)OCCO2	-11	-4	-69	-60*	-7	-9
COc1ccc(C)cc1S(=O)(=O)N(CC(=O)Nc1cccc([N+](=O)[O-])c1)c1cc(C)cc(C)c1	22	-3	28	6	-3	9
Cc1ccc(C(=O)Nc2ccccc2C(=O)NCc2ccco2)cc1S(=O)(=O)N1CCCCC1	52*	-2	2	2	-25	-27
CN1CCN(C(=O)c2ccc(COc3ccc(C(C)(C)C)cc3)o2)CC1	-29	5	43	19	-18	.
